LMNA splice mod: modulators of lamin A splicing | HeLa LMNA splicing GFP/RFP minigene ratio, 48 h | hit rate 0.01% among 200,000 | AID 1487 | Potency, µM (series often up to 46.1 µM), for inactives: top-dose ratio change, negative = inhibition, actives largely listed as inhibitors; active means well fitted inhibition curve with a large enough effect in the signal ratio, with a control signal flat, not every such curve was filed as active; inconclusive means small, poorly fitted or top-dose-only effect, or effect the other way, or a change in a side signal; the % refers to the signal ratio; further: potency means the concentration at half of the fitted maximal effect
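S3 HeLa cells stably expressing lamin A-EGFP splicing minigene plus DsRed2, 600 cells/well, 48 h compound exposure at 37C. Laser-scanning cytometry; analysed as GFP (500-530 nm)/RFP (575-640 nm) total intensity ratio; 0.5% DMSO vehicle.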
ALDH1A1 inh: ALDH1A1 (human) enzyme inhibition; hit rate 7.3% among 220,000; AID 1030; P00352; Purified ALDH1A1, NADH fluorescence, propionaldehyde substrate; Potency, µM (titrated, usually from 75.3 µM), for the others: top-dose activity, negative = inhibition, usual class: inhibitors;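 further: potency means the concentration at half of the fitted maximal effect; plate controls were no enzyme wells and a reference inhibitor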
Target sequence (P00352 whole entry, looked up): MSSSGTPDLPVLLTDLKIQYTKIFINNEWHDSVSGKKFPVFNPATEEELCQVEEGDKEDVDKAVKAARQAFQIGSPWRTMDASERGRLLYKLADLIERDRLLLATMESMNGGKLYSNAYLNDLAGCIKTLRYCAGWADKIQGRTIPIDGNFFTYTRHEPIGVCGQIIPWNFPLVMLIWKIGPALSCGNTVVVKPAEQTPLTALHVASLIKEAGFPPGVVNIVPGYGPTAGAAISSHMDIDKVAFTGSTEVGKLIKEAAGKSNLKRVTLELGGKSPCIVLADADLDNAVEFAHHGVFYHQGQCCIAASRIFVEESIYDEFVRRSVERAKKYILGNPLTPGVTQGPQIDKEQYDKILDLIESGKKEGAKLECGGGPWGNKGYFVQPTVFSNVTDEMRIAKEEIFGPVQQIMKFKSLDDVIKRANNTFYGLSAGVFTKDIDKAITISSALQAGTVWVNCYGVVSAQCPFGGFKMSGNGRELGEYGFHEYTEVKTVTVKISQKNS
IMPase cell inh: cell-permeable inhibitors of inositol monophosphatase (IMPase); P97697; CHO-M1 cells, IP1 accumulation, HTRF TR-FRET ratio; inhibition (IP1 accumulation), % at 46.1 µM; 120,000 tested, under 10 active; active means well fitted curve in the direction sought with a large enough effect in the signal ratio, not every such curve was filed as active; inconclusive means small, poorly fitted or top-dose-only effect, or a change in a side signal; inactive means no such curve, though single readings can be large or run the other way; the % refers to the signal ratio;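 further: cells stimulated with carbachol in lithium chloride buffer; plate controls were DMSO basal wells for no effect and reference inhibitor wells for full effect; higher means more IMPase inhibition seen as more IP1 and lower FRET ratio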
Target sequence (P97697 whole entry, looked up): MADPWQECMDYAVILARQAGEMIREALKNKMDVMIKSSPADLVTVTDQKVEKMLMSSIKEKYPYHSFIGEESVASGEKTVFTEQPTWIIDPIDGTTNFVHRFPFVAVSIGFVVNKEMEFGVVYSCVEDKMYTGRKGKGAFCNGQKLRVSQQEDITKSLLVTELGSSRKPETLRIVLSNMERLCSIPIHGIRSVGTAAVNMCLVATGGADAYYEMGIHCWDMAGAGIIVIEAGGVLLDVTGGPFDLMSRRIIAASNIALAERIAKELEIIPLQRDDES
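Seeded CHO-M1 cells were dosed with compound at up to 46 uM, stimulated with carbachol for 30 min, then lysed in IP-One detection reagents. Higher IP1 lowers the TR-FRET signal.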
Luc counter: Kinase-Glo luciferase inhibition (counter-screen); Q27757; Kinase-Glo luciferase, ATP luminescence, 8 min; Potency, µM (top dose mostly 38.3 µM), without a hit: at the highest dose activity change, negative = inhibition, most hits filed as inhibitors; hit rate 0.28% among 200,000; active means well fitted inhibition curve with a large enough effect; inconclusive means small, poorly fitted or top-dose-only effect; further: potency means the concentration at half of the fitted maximal effect; nearly all actives have a fitted effect of over 60% in size
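Light output from Kinase-Glo luciferase with luciferin and 10 uM ATP in 50 mM imidazole pH 7.2, KCl, MgCl2, Tween 20, BSA; compound pin-delivered, 8-min ambient incubation, then luminescence read.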
HPGD block: inhibitors of human 15-hydroxyprostaglandin dehydrogenase (HPGD) | hit rate 4.3% among 150,000 | purified HPGD, NADH fluorescence kinetic, PGE2 substrate | AID 894 | Potency, µM, inactives show at the highest dose activity change, negative = inhibition, most hits filed as inhibitors | P15428; further: potency means the concentration at half of the fitted maximal effect
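20 nM HPGD preincubated 15 min at room temperature with compound in 50 mM Tris-HCl pH 8, 0.01% Tween 20. Started with 1 mM NAD+ and 30 uM prostaglandin E2; NADH fluorescence (360/450 nm) read 5 times over 30-s intervals, last minus first.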
PNC inhibitor: inhibitors of perinucleolar compartment assembly. hit rate 3.1% among 140,000. PC3M PTB-GFP, PNC prevalence imaging, 16 h; hits give low values. AID 2417. activity change (PNC), negative = inhibition, % at 10 µM;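 active means readout at or below -70, meaning at least 70% loss of cells showing the perinucleolar compartment, a nuclear body marking cancer cells; inconclusive means readout between -30 and a set limit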;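 further: plate controls were DMSO wells for no effect and camptothecin positive control wells for full effect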
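Compounds are pinned in duplicate onto adhered PC3M cells stably expressing GFP-tagged PTB and incubated 16 h at 37 C. Cells are then fixed, nuclei stained with Hoechst, and PNC-positive cells counted.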
* hit, by the source's call; ? = inconclusive; / = no result shown; ! = not active in a repeat; [ ] = another dose, or the depositor's remark. A selection: hits, their analogues and other compounds. The true share with any hit is near 10%. Unless noted, the call rests on the fitted dose curve; in most records, active means well fitted inhibition curve with a large enough effect (not every such curve was filed as active); inconclusive means small, poorly fitted or top-dose-only effect, or another doubt; inactive means no such curve, though single readings can be large or run the other way. Unless noted, on the % scale 0 is the no-effect control and ±100 the full control effect.

SMILES	LMNA splice mod	ALDH1A1 inh	IMPase cell inh	Luc counter	HPGD block	PNC inhibitor
Cc1ccc(O)c(C(=O)c2cnc3c(c2)CN(C)C(=O)N3)c1	-13.9%	25.1µM*	3.9	-3.0%	28.2µM*	?
CC(C)C[C@@H](CC(=O)N[C@@H](CCC(=O)O)CC(=O)O)NC(=O)[C@@H]1CCCC[C@H]1NC(=O)C[C@@H](NC(=O)C[C@H](CO)NC(=O)[C@@H]1CNCC[C@H]1N)C(C)C	/	0.2%	/	-0.5%	-6.6%	/
CN(C)c1ccc(N=NS(=O)(=O)O)cc1	/	10µM*	/	/	-16.3%	/
CN1CCN(CN2C(=O)C3C4C=CC(C3C2=O)C2C3C(=O)N(CN5CCN(C)CC5)C(=O)C3C42)CC1 (stereo not given)	/	-11.8%[13.5 µM]	/	-11.8%[7.66 µM]	-2.8%	/
CCc1ccc(NS(=O)(=O)c2ccc3[nH]cc(C(=O)N(C)Cc4ccco4)c(=O)c3c2)cc1	-4.0%	-6.2%	-2.8	-3.1%	-14.9%	-114.2*
C=CCn1cc(/C=N/NC(=O)COc2cccc3cccnc23)c2ccccc21	-9.8%	17.8µM*	5.3	-1.8%	-9.8%	-12.1
CCOC(=O)c1cn(CC)c2ccc(S(=O)(=O)N3CCC(C)CC3)cc2c1=O	2.0%	-12.1%	21.1	1.2%	15.8µM*	?
Cn1c(SCC(=O)N2CCCc3ccccc32)nnc1-c1ccccc1	?	25.1µM*	13.9	-1.9%	-7.7%	6.1
CCOC(=O)c1sc(N/N=C/c2cccc(C)c2)nc1C	7.7%	-0.9%	10.9	-0.5%	-13.0%	?
CNC(=O)c1ccc(Oc2ccc(C(=O)NC)cc2)cc1	5.3%	-11.8%	2.7	-6.2%	2.51µM*	-1.6
Cc1ccnc(SCC(=O)c2cccc([N+](=O)[O-])c2)n1	-3.0%	31.6µM*	5.5	2.2%	-19.5%	-28.6
c1csc(CNc2ccnc(-c3ccoc3)n2)c1	?	11.2µM*	/	/	/	/
COc1ccc(C(=O)N2CCN(Cc3cc(OC)c(O)c(OC)c3)CC2)cc1OC	-7.1%	22.4µM*	12.4	/	/	-86.7*
CCOC(=O)/C(C#N)=C1\CC2CCC1(C)C2(C)C (stereo not given)	25.0%[46 µM]	12.6µM*	/	5.6%	/	/
c1ccc(-n2nnnc2SCc2ccccn2)cc1	-7.9%	?	-4.7	22.2%	-7.2%	25.2
CCCCCN1C=CC=C/C1=C\C=C(C#N)C#N	/	0.447µM*	/	/	/	/
COc1ccc(-c2nc3c4ccccc4n(CC(=O)N4CCN(c5ccc(F)cc5)CC4)c(=O)n3n2)cc1	-1.2%[46 µM]	/	/	/	/	/
COc1cc2c(cc1NC(=O)CSc1ccc(C)cc1)oc1ccccc12	0.1%	-12.0%	1.2	-1.6%	?	28.1
O=C(C[n+]1ccc(Cc2ccccc2)cc1)Nc1ccc([N+](=O)[O-])cc1Cl	?	20µM*	/	-2.2%	/	/
CCCN1C(=O)C(Cc2nc3ccccc3c(=O)n2C)c2ccccc21 (stereo not given)	8.4%	0.282µM*	0.4	-3.1%	-6.1%	40.6
O=C1CC(N2CCN(c3ccc(F)cc3)CC2)C(=O)N1Cc1cccs1 (stereo not given)	3.4%	14.1µM*	6.3	15.2%	-10.7%	-26.0
CCn1c(=O)cc(OCC(=O)NCc2ccc(C)o2)c2ccccc21	-11.8%	22.4µM*	-4.0	0.7%	?	-27.4
O=C(CSc1ccncc1)Nc1ccc(S(=O)(=O)Nc2nccs2)cc1	1.9%[46 µM]	10µM*	/	4.6%	/	/
CCOC(=O)CCN1C(=O)[C@H]2[C@H]3[C@H](O)[C@H](O)C/C(=N/OC/C=C(\C)CCC=C(C)C)[C@H]3CC[C@@H]2C1=O	/	-4.5%[13.5 µM]	/	/	/	/
COc1ccc(N2C(=O)CC(Cc3ccccc3)C2=O)cc1 (stereo not given)	-3.6%	11.5%	?	22.9%	-3.4%	?
SMILES	LMNA splice mod	ALDH1A1 inh	IMPase cell inh	Luc counter	HPGD block	PNC inhibitor
O=C(O)CCC(=O)CCC(=O)c1ccc(Cl)cc1	6.9%	-1.1%	1.3	7.7%	-16.7%	-0.8
Oc1cc2c(cc1O)C1c3ccc(O)c(O)c3OCC1(O)C2 (stereo not given)	/	11.2µM*!	/	?	1.12µM*	/
CC1=C(C(=O)Nc2ccccc2C)C(c2cccnc2)n2nc(SCc3ccccc3)nc2N1 (stereo not given)	9.1%[46 µM]	/	/	/	/	/
COC(=O)C1=C(C)NC(=O)/C1=C\c1cc(C)n(-c2ccccc2)c1C	/	25.1µM*	/	1.7%	/	/
CC(C)C(C)NC(=O)COC(=O)/C=C/c1ccc(S(=O)(=O)N2CCc3ccccc32)cc1 (stereo not given)	/	?	/	-1.9%	/	/
Cc1cc(Nc2cc(F)ccc2C)n2ncnc2n1	-9.4%	-15.7%	3.8	3.9%	-19.3%	-2.0
O=[N+]([O-])c1ccc(/C=C2\CCC(C3=CCCC3)=C2N2CCOCC2)cc1	?	14.1µM*	/	-3.4%	-14.4%	65.5
CCOC(=O)N1CCN(C(=O)CCC(=O)N2CCOc3ccc(C)cc32)CC1	5.5%	25.1µM*	1.3	/	/	-1.7
O=c1cc(-c2ccccc2O)oc2ccc3ccccc3c12	/	3.0%	-6.2	?	-1.5%	/
Nc1nc(CSc2n[nH]c(-c3ccccc3)n2)nc(Nc2ccccc2)n1	-10.3%	?	6.1	1.2%	12.6µM*	-4.7
Cc1ccc(S(=O)(=O)Oc2ccc(/C=C(/NC(=O)c3ccccc3)C(=O)NCCC(=O)O)cc2)cc1	10.2%[46 µM]	2.51µM*	/	2.2%	/	/
C=CCn1c(N)c(C(=O)Nc2ccccc2OC)sc1=S	-4.4%	22.4µM*	-0.1	/	/	?
Cc1cccc(CNC(=O)CN2C(=O)CCCc3ccccc32)c1	-9.3%[46 µM]	/	/	/	/	/
Cc1ccc(NC(=O)CC2Sc3ccccc3NC2=O)c(Br)c1 (stereo not given)	/	/	8.2	/	/	/
O=C1NC2(CCCCC2)NN1c1ccccc1	?	-5.0%	-6.1	-2.9%	-7.0%	5.0
CCOC(=O)N1CCC(NC(=O)c2ccc(CS(=O)(=O)c3ccccc3C)o2)CC1	-17.8%	11.2µM*	2.3	-0.4%	-17.6%	-7.8
CC(C)NC(=O)Nc1cccs1	-14.5%	-2.1%	3.7	3.9%	-14.7%	-100.0*
COc1ccccc1NC(=S)N(Cc1ccco1)Cc1cc2cc(C)cc(C)c2[nH]c1=O	?	-0.3%	-3.2	3.3%	-13.3%	23.4
O=C(Nc1ccc(F)cc1)Nc1ccc(N2CCCC2)c(S(=O)(=O)Nc2ccccc2Cl)c1	?	?	/	-1.7%	-17.6%	42.7
CCC(C)(C)n1nnnc1C(c1cccs1)N1CCc2ccccc21 (stereo not given)	?	14.1µM*	-6.6	-2.1%	-17.0%	-5.3
N#Cc1ccc(CSc2nnc(Cc3cccs3)n2Cc2ccco2)cc1	-2.0%	11.2µM*	16.5	-2.1%	-20.1%	23.1
Cn1nc(-c2ccc(OCC(=O)Nc3ccccc3)cc2)c2ccccc2c1=O	?	-10.1%	8.8	1.0%	28.2µM*	?
COc1cccc(NC(=O)Cn2nc(C)c3c(C)n(-c4ccccc4)nc3c2=O)c1	12.0%[46 µM]	/	/	/	/	/
O=C(Cn1cc(S(=O)(=O)Cc2ccc(F)cc2)c2ccccc21)NCc1ccccc1Cl	2.1%[46 µM]	/	/	/	/	/
COc1ccc(CNCc2ccco2)cc1OCc1ccccc1	-2.2%	11.2µM*	2.2	16.3%	-11.4%	?
CCc1ccc(OCc2n[nH]c(=S)n2Cc2ccccc2)cc1	/	-4.5%	/	-4.7%	/	/
COc1cccc(-n2nnnc2SCC(=O)Nc2ccc3c(c2)OCCO3)c1	26.7%	-4.5%	-7.1	0.2%	-9.0%	-19.1

Source: PubChem (National Center for Advancing Translational Sciences (NCATS))
